Compounds with a hit are over-represented: about 10% of the library has one in this group of screens.
ALDH1A1 inh = blocks purified human ALDH1A1 activity; P00352; Purified ALDH1A1, NADH fluorescence, propionaldehyde substrate; Potency, µM (top dose mostly 75.3 µM), for inactives: top-dose activity, negative = inhibition, most hits filed as inhibitors; hit rate 7.3% among 220,000; AID 1030;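 note: potency is the fitted concentration of half-maximal effect; plate controls were no enzyme wells and a reference inhibitor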
Target sequence (P00352 whole entry, looked up): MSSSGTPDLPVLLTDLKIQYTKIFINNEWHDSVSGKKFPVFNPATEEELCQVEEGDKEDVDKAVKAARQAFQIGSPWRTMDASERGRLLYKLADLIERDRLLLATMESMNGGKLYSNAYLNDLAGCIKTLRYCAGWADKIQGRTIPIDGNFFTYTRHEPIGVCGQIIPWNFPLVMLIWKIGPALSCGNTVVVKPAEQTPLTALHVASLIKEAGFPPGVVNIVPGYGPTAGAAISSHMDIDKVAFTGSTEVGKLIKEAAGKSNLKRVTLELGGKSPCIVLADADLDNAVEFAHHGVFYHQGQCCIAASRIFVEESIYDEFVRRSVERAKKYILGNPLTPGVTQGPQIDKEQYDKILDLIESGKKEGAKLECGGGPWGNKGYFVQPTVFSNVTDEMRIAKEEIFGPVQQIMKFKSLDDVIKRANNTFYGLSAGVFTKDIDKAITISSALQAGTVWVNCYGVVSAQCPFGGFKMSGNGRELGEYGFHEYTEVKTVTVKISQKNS
HPGD inh = blocks human HPGD enzyme activity; hit rate 4.3% among 150,000; Potency, µM, for the others: top-dose activity change, negative = inhibition, usual class: inhibitors; purified HPGD, NADH fluorescence kinetic, PGE2 substrate; P15428; note: potency is the fitted concentration of half-maximal effect
Target sequence (P15428 whole entry, looked up): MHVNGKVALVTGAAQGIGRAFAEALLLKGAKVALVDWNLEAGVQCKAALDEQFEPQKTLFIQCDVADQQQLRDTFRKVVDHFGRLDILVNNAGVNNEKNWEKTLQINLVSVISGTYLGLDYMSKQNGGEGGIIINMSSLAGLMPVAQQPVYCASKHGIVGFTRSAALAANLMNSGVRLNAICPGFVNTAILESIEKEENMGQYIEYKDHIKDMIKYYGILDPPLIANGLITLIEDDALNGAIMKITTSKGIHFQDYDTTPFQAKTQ
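NADH formation kinetics: reaction with 30 uM PGE2 and 1 mM NAD+ (final), 20 nM enzyme, Tris-HCl pH 8 with Tween 20, after 15 min compound preincubation at room temperature. Fluorescence change, last versus first of five reads.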
12-hLO inh = inhibitors of human 12-lipoxygenase (ALOX12); purified 12-hLO, xylenol orange hydroperoxide absorbance; Potency, µM (series often up to 57.1 µM), inactives show at the top dose activity change, negative = inhibition, usual class: inhibitors; hit rate 0.12% among 150,000; AID 1452; active = well fitted inhibition curve with a large enough effect; inconclusive = small, poorly fitted or top-dose-only effect; note: potency is the fitted concentration of half-maximal effect; nearly all actives have a fitted effect of over 55% in size
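Lipoxygenase turnover measured by absorbance at 573 and 405 nm after Fe-XO development. Human 12hLO 150 nM, arachidonate 40 uM, pH 7.0 Hepes buffer with detergent; 15 min compound preincubation, 30 min reaction.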
LMNA splice mod = modulators of lamin A splicing. HeLa LMNA splicing GFP/RFP minigene ratio, 48 h. Potency, µM (doses to about 46.1 µM), inactives show at the top dose ratio change, negative = inhibition, hits mostly inhibitors. hit rate 0.01% among 200,000; active = well fitted inhibition curve with a large enough effect in the signal ratio, with a control signal flat, not every such curve was filed as active; inconclusive = small, poorly fitted or top-dose-only effect, or effect the other way, or a change in a side signal; the % refers to the signal ratio; note: potency is the fitted concentration of half-maximal effect
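S3 HeLa cells stably expressing lamin A-EGFP splicing minigene plus DsRed2, 600 cells/well, 48 h compound exposure at 37C. Laser-scanning cytometry; analysed as GFP (500-530 nm)/RFP (575-640 nm) total intensity ratio; 0.5% DMSO vehicle.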
PNC inhibitor = blocks assembly of the perinucleolar compartment; PC3M PTB-GFP, PNC prevalence imaging, 16 h; stronger effect = lower value; activity change (PNC), negative = inhibition, % at 10 µM; hit rate 3.1% among 140,000; AID 2417;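 active = readout at or below -70, meaning at least 70% loss of cells showing the perinucleolar compartment, a nuclear body marking cancer cells; inconclusive = readout between -30 and a set limit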;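 note: plate controls were DMSO wells for no effect and camptothecin positive control wells for full effect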
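Read-out is percentage of cells bearing a perinucleolar compartment, from automated 20x imaging of fixed, Hoechst-stained PC3M PTB-GFP cells. Cells were seeded 4 h, then exposed 16 h to compound (23 nl of library stock) in duplicate plates.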
* hit, by the source's call; ? = inconclusive; . = no result shown; [ ] = another dose, or the depositor's remark. Unless noted, calls come from the whole dose curve; as a rule, active = well fitted inhibition curve with a large enough effect (not every such curve was filed as active); inconclusive = small, poorly fitted or top-dose-only effect, or another doubt; inactive = no such curve, though single readings can be large or run the other way. Unless noted, % is set by controls: 0 for no effect and ±100 for the full control effect.

SMILES	ALDH1A1 inh	HPGD inh	12-hLO inh	LMNA splice mod	PNC inhibitor
CCOCCCNC(=O)C1CCN(c2nc3ccc(C)cc3[nH]2)CC1	.	.	.	-3%[46 µM]	.
CCOC(=O)CSc1nc2cc(C(=O)NCC3CCCO3)ccc2c(=O)n1Cc1ccco1 (centres undefined)	?	-25%	-2%	3%	-88*
CCOC(=O)c1ccc(NC(=O)C(CC)Sc2nc3ncccc3[nH]2)cc1 (centres undefined)	.	.	.	0%[46 µM]	.
O=C(c1ccncc1)N1CCN(C(=O)c2ccco2)CC1	-3%	-15%	0%	1%	-4
CCOC(=O)N1CCN(c2cc(=O)n(-c3ccccc3Cl)c(=O)[nH]2)CC1	-3%	-5%	4%	3%	34
CC(=O)Nc1nonc1-c1nnc(SCC(=O)Nc2ccc(C)cc2)n1-c1ccccc1	.	.	.	2%[46 µM]	.
CCCNC(=O)c1ccccc1NC(=O)c1nsc2ccccc12	.	.	.	-17%[46 µM]	.
CCC(=O)N[C@@H]1CCc2cccc(OC)c2C1	3%	-21%	-2%	.	.
O=C(/C=C/c1ccc(O)c(O)c1)c1ccc(S(=O)(=O)N2CCCCCC2)cc1	?	?	?	?	34
COc1ccc(CNC(=O)c2sc3nc[nH]c(=O)c3c2C)cc1	.	.	.	10%[46 µM]	.
CC1=CS/C(=C(/C#N)C(=O)N2CCCCC2)N1c1ccccc1	?	-9%	4%	4%	14
COc1ccc(C(=O)Nc2ccccc2)cc1[N+](=O)[O-]	20µM*	-7%	4%	.	.
CS(=O)(=O)N1CCC2(CCN(c3ccccn3)CC2)CC1	?	-20%	5%	.	.
COc1cc([C@@H]2[C@H]3CN(C)CC=C3C(C#N)=C(N)C2(C#N)C#N)cc2c1OCO2	-5%	-19%	-9%	15%	-99*
COc1ccc(NCC(=O)N/N=C/C=C\c2ccccc2)cc1	9.5µM*	-22%	-5%	-13%	?
COC(=O)C(C)Sc1n[nH]c(=S)s1 (centres undefined)	20µM*	25µM*	-7%	-5%	-17
Cc1cccc(Nc2nnc(SCC(=O)Nc3cccc(S(=O)(=O)N4CCCCC4)c3)s2)c1	?	20µM*	-2%	?	13
CC/C(=N/O)c1cnnc(SC)n1	-7%	-15%	-3%	8%	17
CCC(=O)Nc1ncnc2ncn(C(=O)CC)c12	13%[13.5 µM]	-12%	0%[11.4 µM]	.	.
N#Cc1ccc(CN2CC3(CCN(C(=O)c4ccco4)CC3)C2)cc1	-10%	-8%	2%	.	.
N#CC1=C(N)OC2=C(C(=O)CC(c3ccccc3)C2)C1c1ccc2c(c1)OCO2 (centres undefined)	11µM*	28µM*	-6%	?	35
CCOC(=O)N1CCC(N2Cc3cccc(C(=O)NCc4ccc(OC)cc4)c3C2=O)CC1	20µM*	-8%	-2%	?	-13
O=C(c1ccc(Cl)cc1Cl)N1CCC(c2nc3c(nnn3Cc3ccco3)c(=O)[nH]2)CC1	2%	20µM*	-19%	3%	?
COc1ccc(C(=O)N2CCCC(CCC(=O)NCc3ccc(F)c(F)c3)C2)o1 (centres undefined)	16µM*	.	.	.	.
O=S(=O)(c1c(F)cccc1F)N1CCN(C(=S)NCc2ccc3c(c2)OCO3)CC1	4µM*	.	.	?	.
SMILES	ALDH1A1 inh	HPGD inh	12-hLO inh	LMNA splice mod	PNC inhibitor
COc1cccc(NS(=O)(=O)c2ccc3[nH]cc(C(=O)N(C)C4CCCCC4)c(=O)c3c2)c1	.	.	.	-3%[46 µM]	.
Cc1ccc(Cn2nnc3c(=O)[nH]c(C4CCN(C(=O)c5cccs5)CC4)nc32)cc1	-10%	14µM*	-17%	14%	42
CC1(C)CC(=O)C2=C(C1)OC(N)=C(C#N)C2CCc1ccccc1 (centres undefined)	?	-18%	-1%	-2%	39
O=C(c1ccco1)N1CCC2(CC1)CCN(c1ccccn1)CC2	?	-29%	4%	.	.
CCN(CC)C(=O)c1sc(NC(=O)c2ccoc2C)c(C(=O)OC)c1C	22µM*	14µM*	2%	6%	67
CC(C)CCNC(=O)C(=O)NCCC1=CCCCC1	7%	-9%	-1%	14%	45
O=C(c1ccco1)N(Cc1ccc([N+](=O)[O-])cc1)c1ccc(Br)cc1	?	-9%	-5%	8%[0.0737 µM]	107
Cc1ccc2c(c1)CCCN2C(=O)c1ccoc1C	?	-6%	-6%	9%	5
CC(C)(C)C1CCc2onc(C(=O)N3CCOCC3)c2C1 (centres undefined)	25µM*	-16%	2%	20%	-10
CN1C(=S)N(c2cccnc2)C(=O)/C1=C\c1ccc(N(C)C)cc1	13µM*	.	.	?	.
CC1(C)CCCN(C(=O)c2ccc3c(c2NCCO)C(=O)c2ccccc2C3=O)C1	?	16µM*	-1%	?	17
CC(C)(C)c1ccc(OCC(=O)O)c(Cl)c1	-13%[13.5 µM]	-6%	-3%[11.4 µM]	.	.
CC(=O)N(O)[C@@H]1c2cc(C#N)ccc2OC(C)(C)[C@H]1O	4%	-13%	1%	.	.
O=C(Cn1cc(SCc2cccc(Cl)c2)c2ccccc21)N1CCOCC1	7.5µM*	-28%	-3%	-19%	-14
Cc1ccc(C2NC(=O)NC(O)(C(F)(F)F)C2C(=O)c2ccccc2)o1 (centres undefined)	8.9µM*	-9%	6%	-4%	-26
O=C(O)CSc1c(-c2ccccc2)c2cc(Cl)ccc2[nH]c1=O	0%	-2%	-2%	-16%	56
Cc1ccc(-c2c(C(=O)N(C)Cc3ccccc3)oc(=O)c3ccccc23)cc1	1.8µM*	-13%	-2%	?	28
CCOC(=O)c1nn(-c2ccc(C)cc2)c(=O)c2c(N)scc12	18µM*	-16%	?	-3%	?
O=C(N/N=C/c1ccncc1)c1cccc(N/N=C/c2ccncc2)c1	-7%	.	.	?	.
COc1cccc(C(c2sc3ncnn3c2O)N2CC(C)OC(C)C2)c1 (centres undefined)	0.35µM*	-10%	3%	-1%	7
COc1cccc(-c2cncnc2Nc2ccccc2)c1	-3%	.	.	6%	.
CCOC(=O)Cc1csc(SCC(=O)Nc2sc3c(c2C(N)=O)CCC3)n1	?	18µM*	-13%	6%	-4
O=C1N/C(=C/c2cccs2)C(=O)N1Cc1ccccc1F	?	.	.	13%[46 µM]	.
Nc1ccc(S(=O)(=O)NCCS(=O)(=O)O)cc1	-6%[13.5 µM]	4%	0%[11.4 µM]	.	.
N=C(N)S[C@H]1c2ccccc2-c2cc([N+](=O)[O-])ccc21	-17%[13.5 µM]	-13%	-1%[11.4 µM]	.	.
SMILES	ALDH1A1 inh	HPGD inh	12-hLO inh	LMNA splice mod	PNC inhibitor
Cc1cc(C(=O)c2ccc(Cl)cc2)c(NC(=O)CCl)s1	0.89µM*	-8%	2%	?	33
CCOCC(=O)Nc1cccc(Br)c1	20µM*	25µM*	6%	-13%	25
Cc1cnc(NC(=O)COc2cccc3c2OC(C)(C)C3)s1	8%	2%	6%	-39%	-95*
Cc1oc2ncnc(N3CCCCC3)c2c1C(=O)NCC1CCN(Cc2cccc(F)c2)CC1	.	.	.	21%[46 µM]	.
Cc1cc(O)c(C)c2c1CC[C@H]1[C@H](C)C(=O)O[C@H]21	2%	-2%	.	.	.
CN1N=C(C(=O)N2CCN(c3ccc([N+](=O)[O-])cc3)CC2)CCC1=O	?	-10%	1%	?	-94*
CC(=O)c1cccc(NC(=O)CC2Oc3ccc(C)cc3NC2=O)c1 (centres undefined)	3.2µM*	1%	-4%	-15%	9

High-throughput results: PubChem, National Center for Advancing Translational Sciences (NCATS)
